Inconclusive results are not listed. Entries that show only a call come without a potency. The source made the active and inactive calls. Unless noted, the call rests on the fitted dose curve; in most records, active means well fitted curve in the direction sought with a large enough effect; inconclusive means small, poorly fitted or top-dose-only effect, or another doubt; inactive means no such curve, though single readings can be large; an effect the other way counts as inactive or inconclusive.
Columns and labels:
[1] = Confirmatory qHTS for VERO E6 Cytotoxicity Assay: Counterscreen for SARS-CoV-2 CPE Assay (AID 1508605; calls by dose curve; further: nearly all actives have a fitted effect of over 60% in size)
[2] = Confirmatory qHTS for activators (rescue) of SARS-CoV-2 Cytopathic Effect (CPE) (AID 1508606; calls by dose curve; further: potency means the concentration at half of the fitted maximal effect; nearly all actives have a fitted effect of over 70% in size)
CRL-7250 = normal cell line; test: qHTS assay to identify novel small-molecules to repurpose for Merkel cell carcinoma treatment (AID 1296009); conditions: MCC and control cell lines, CellTiter-Glo viability, 72 h; series mostly up to 92 µM; further: nearly all actives have a fitted effect of over 60% in size
Procedure, shortened: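 Cells were treated for 72 hr at 37 degree celsius with compounds in 8- or 11-point dose response. Viability was read by CellTiter-Glo luminescence, normalized to no-cell (cytotoxicity) and DMSO controls.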

[3] = Cytotoxicity counterscreen for inhibitors of SARS-CoV-2 cell entry (AID 1645845; calls by dose curve; further: nearly all actives have a fitted effect of over 50% in size; further: potency means the concentration at half of the fitted maximal effect)
Procedure, shortened: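 HEK293-ACE2 cells (Expi293F stably expressing human ACE2) seeded overnight, then compound for 1 h plus 48 h at 37C. Viability as ATP content by luminescence; normalized to wells with cells and media-only wells.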

[4] = Primary qHTS to identify inhibitors of SARS-CoV-2 cell entry (AID 1645846; calls by dose curve; further: nearly all actives have a fitted effect of over 45% in size); conditions: activity change, negative = inhibition: at 57.1 µM (top of the series) unless noted
Procedure, shortened: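 Luminescence readout (Bright-Glo luciferase) 48 h after pseudoparticle addition. HEK293-ACE2 cells, 1500/well; compound pre-incubation 1 h; Normalized to spike PP and bald PP.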

[5] = P-glycoprotein substrates identified in KB-3-1 adenocarcinoma cell line, qHTS therapeutic library screen (AID 1346986);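 further: potency means the concentration at half of the fitted maximal effect; potency is for cytotoxicity meaning loss of cell viability; nearly all actives have a fitted effect of over 60% in size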
Procedure, shortened: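 KB-3-1 parental and colchicine-selected P-gp-overexpressing KB-8-5-11 cells (colchicine omitted during assay), 500 cells/well, dosed in dose-response for 72 h at 37 °C; CellTiter-Glo luminescence. Cytotoxic: curve class -1.1 to -2.4, max response >50%, AC50 < 10 uM.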

[6] = P-glycoprotein substrates identified in KB-8-5-11 adenocarcinoma cell line, qHTS therapeutic library screen (AID 1346987); further: potency means the concentration at half of the fitted maximal effect; nearly all actives have a fitted effect of over 65% in size
Procedure, shortened: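 KB-8-5-11, a colchicine-selected P-gp-overexpressing KB-3-1 subline, was grown without colchicine for the assay. Cells were seeded at 500 cells/well, dosed in concentration-response and incubated 72 h at 37 degree C, 5% CO2. Viability was read by CellTiter-Glo luminescence.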

[7] = target: Glutathione peroxidase 1 (Homo sapiens) (UniProt P07203); test: Primary qHTS Assay for Inhibitors of Recombinant Selenoprotein Glutathione Peroxidase 1 (GPX1) (AID 1845191); further: nearly all actives have a fitted effect of over 65% in size
Glutathione peroxidase 1 (Homo sapiens), sequence (P07203 whole entry, looked up): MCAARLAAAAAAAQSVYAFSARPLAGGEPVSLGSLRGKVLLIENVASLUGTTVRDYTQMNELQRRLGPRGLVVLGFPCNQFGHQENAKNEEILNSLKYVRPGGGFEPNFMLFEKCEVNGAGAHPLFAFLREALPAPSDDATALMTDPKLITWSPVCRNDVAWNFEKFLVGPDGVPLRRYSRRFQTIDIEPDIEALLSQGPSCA
Procedure, shortened: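 GR-coupled assay: compounds preincubated 30 min at room temperature with GPX1, then reaction started with CHP; final 10 nM GPX1, 1 mM GSH, 0.5 mM CHP, 0.5 mM NADPH, 100 nM GR, 0.01% BSA, pH 7.5 Tris buffer. NADPH fluorescence (340/450 nm) read at 0 and 15 min.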

[8] = target: Phospholipid hydroperoxide glutathione peroxidase GPX4 (Homo sapiens) (UniProt P36969); test: Primary qHTS Assay for Inhibitors of Recombinant Selenoprotein Glutathione Peroxidase 4 (GPX4) (AID 1845192); further: nearly all actives have a fitted effect of over 65% in size
Phospholipid hydroperoxide glutathione peroxidase GPX4 (Homo sapiens), sequence (P36969 whole entry, looked up): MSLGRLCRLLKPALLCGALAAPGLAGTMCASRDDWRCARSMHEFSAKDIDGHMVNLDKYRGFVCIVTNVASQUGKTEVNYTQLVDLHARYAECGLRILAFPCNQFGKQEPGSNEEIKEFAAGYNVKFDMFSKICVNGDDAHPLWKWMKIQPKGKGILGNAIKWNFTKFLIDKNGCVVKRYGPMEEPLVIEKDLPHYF
Procedure, shortened: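 GR-coupled assay: recombinant GPX4 preincubated 30 min with compound at room temperature; final 200 nM GPX4, 1 mM GSH, 0.5 mM cumene hydroperoxide, 0.5 mM NADPH, 100 nM GR, 0.01% BSA, pH 7.5 Tris. NADPH fluorescence (340/450 nm) read at 0 and 15 min.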

[9] = qHTS drug screen for cell cycle checkpoint inhibitors in PARPi-resistant BRCA-mutant ovarian cancer cell lines. (AID 1963452; calls by dose curve); conditions: PEO1/OlaR viability, CellTiter-Glo luminescence, 96 h, stronger effect = lower value
Procedure, shortened: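 PEO1, PEO4 and PEO1/OlaR ovarian cancer cells, 600 per well, exposed 96 h at 37C to a dilution series. Viability read by CellTiter-Glo luminescence, normalized to DMSO and empty wells; activity summarized as Z-AUC.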

[10] = target: Luciferin 4-monooxygenase (Photinus pyralis) (UniProt P08659); test: Biochemical firefly luciferase enzyme assay for NPC (AID 624030);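 further: purified P. pyralis luciferase at 10 nM with luciferin and ATP substrate; nearly all actives have a fitted effect of over 70% in size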
Luciferin 4-monooxygenase (Photinus pyralis), sequence (P08659 whole entry, looked up): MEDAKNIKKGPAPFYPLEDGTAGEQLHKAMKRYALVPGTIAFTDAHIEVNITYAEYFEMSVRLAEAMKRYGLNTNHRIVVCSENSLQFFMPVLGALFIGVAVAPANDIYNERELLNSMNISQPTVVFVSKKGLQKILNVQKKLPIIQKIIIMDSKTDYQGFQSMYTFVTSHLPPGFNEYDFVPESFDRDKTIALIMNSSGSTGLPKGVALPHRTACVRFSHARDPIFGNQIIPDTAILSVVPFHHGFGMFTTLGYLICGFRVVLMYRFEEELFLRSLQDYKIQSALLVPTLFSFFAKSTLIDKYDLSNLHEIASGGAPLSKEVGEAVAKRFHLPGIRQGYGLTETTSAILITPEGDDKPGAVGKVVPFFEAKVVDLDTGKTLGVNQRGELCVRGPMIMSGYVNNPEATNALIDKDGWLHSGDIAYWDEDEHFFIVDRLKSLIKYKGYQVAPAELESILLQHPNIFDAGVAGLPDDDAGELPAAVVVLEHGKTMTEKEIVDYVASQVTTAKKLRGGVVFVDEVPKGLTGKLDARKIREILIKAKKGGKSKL
Procedure, shortened: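 Purified P. pyralis luciferase at 10 nM in 50 mM Tris Acetate (final), luminescence read within 5 minutes of enzyme addition to compounds. Activity normalised to PTC124 versus DMSO; concentration-response curves classed by r2, magnitude and activity.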

[11] = qHTS for Inhibitors of the Functional Ribonucleoprotein Complex (vRNP) of Lassa (LASV) Arenavirus: LASV Primary Screen - GLuc reporter signal (AID 1347082; calls by dose curve; tested in HEK293 reporter line; further: nearly all actives have a fitted effect of over 60% in size)
[12] = qHTS for Inhibitors of the Functional Ribonucleoprotein Complex (vRNP) of Lassa (LASV) Arenavirus: Viability assay - alamar blue signal for LASV Primary Screen (AID 1347083; calls by dose curve; tested in HEK293 reporter line; further: nearly all actives have a fitted effect of over 80% in size)
[13] = qHTS for Inhibitors of the Functional Ribonucleoprotein Complex (vRNP) of Lymphocytic Choriomeningitis Arenaviruses (LCMV): Viability assay - alamar blue signal for LCMV Primary Screen (AID 1347085; calls by dose curve; tested in HEK293 reporter line; further: nearly all actives have a fitted effect of over 80% in size)
[14] = target: Nucleoprotein (Lymphocytic choriomeningitis virus (strain Armstrong)) (UniProt P09992); test: qHTS for Inhibitors of the Functional Ribonucleoprotein Complex (vRNP) of Lymphocytic Choriomeningitis Arenaviruses (LCMV): LCMV Primary Screen - GLuc reporter signal (AID 1347086; calls by dose curve; further: nearly all actives have a fitted effect of over 70% in size)
Nucleoprotein (Lymphocytic choriomeningitis virus (strain Armstrong)), sequence (P09992 whole entry, looked up): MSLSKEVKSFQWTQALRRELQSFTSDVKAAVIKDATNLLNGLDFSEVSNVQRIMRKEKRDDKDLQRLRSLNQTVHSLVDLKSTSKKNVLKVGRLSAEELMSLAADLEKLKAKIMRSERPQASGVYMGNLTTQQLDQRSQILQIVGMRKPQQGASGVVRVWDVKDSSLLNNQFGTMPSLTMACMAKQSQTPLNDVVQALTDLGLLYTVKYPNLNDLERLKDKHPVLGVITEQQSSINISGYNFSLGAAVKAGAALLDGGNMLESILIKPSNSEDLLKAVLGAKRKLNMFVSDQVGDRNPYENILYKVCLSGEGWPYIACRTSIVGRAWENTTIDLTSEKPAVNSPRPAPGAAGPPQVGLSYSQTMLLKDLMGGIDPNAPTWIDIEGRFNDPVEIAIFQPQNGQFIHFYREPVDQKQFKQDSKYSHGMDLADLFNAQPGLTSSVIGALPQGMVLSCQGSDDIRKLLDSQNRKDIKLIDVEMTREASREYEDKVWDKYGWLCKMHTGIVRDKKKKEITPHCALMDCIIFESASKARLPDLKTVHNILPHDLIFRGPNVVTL

astro = test: Drug repurposing screens with cells derived from glioblastoma tumor samples (AID 1345199); conditions: viability, ATP luminescence, 48 h; series mostly up to 45.9 µM; further: nearly all actives have a fitted effect of over 40% in size; further: potency means the concentration at half of the fitted maximal effect
Procedure, shortened: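 Four patient lines of CD133+ GBM neurospheres were screened at several concentrations; hits were retested in those lines plus three slower-growing GBM lines, using 48-hour treatment and ATP-based viability.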

[15] = qHTS Assay for Identifying Gametocytocidal Compounds (AID 743244);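 further: actives lower the fluorescent signal which means gametocytes are killed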; conditions: P. falciparum 3D7 stage III-V gametocytes, alamarBlue, 72 h; max response: stronger effect = lower value
Procedure, shortened: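 Using 20,000 stage III–V 3D7 gametocytes per well, compounds were incubated 72 h under 37 °C/5% CO2. Viability was then assessed by 24 h alamarBlue reduction, measured fluorometrically at 525/598 nm.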

[16] = Primary qHTS for inhibitors of nuclear receptor binding SET domain protein 2 (NSD2) in an isogenic RCH-ACV NSD2 p.E1099K mutant (9B) (AID 1645876); further: potency means the concentration at half of the fitted maximal effect; nearly all actives have a fitted effect of over 70% in size
[17] = Primary qHTS for inhibitors of nuclear receptor binding SET domain protein 2 (NSD2) in an RCH-ACV wild type WT cells (2C) (AID 1645877)
[18] = measured here: PEO1 parental Z-AUC

COc1ccccc1OCCNCC(O)CCOc1cccc2[nH]c3ccccc3c12 (stereo unspecified)
Potency [1]: inactive
Potency [2]: 10 µM (active)
Potency (CRL-7250): inactive

COc1ccc(-c2cnc3c(-c4cccc5ncccc45)cnn3c2)cc1
Potency [3]: inactive
Potency (CRL-7250): inactive

NC1CCC(N[C@@H]2C[C@H]2c2ccccc2)CC1 (stereo partly specified)
Potency [3]: inactive
activity change, negative = inhibition [4]: -44.4%
Potency (CRL-7250): inactive

COc1cc2c(cc1F)C(c1ccccc1Cl)=Nc1c(n[nH]c1C)N2
Potency [5]: 2.06 µM (active)
Potency [6]: 1.3 µM (active)
Potency [3]: inactive
Potency [7]: inactive
Potency [8]: inactive
Z-AUC [9]: -0.71 (inactive)
Z-AUC [9, 18]: -0.883
Z-AUC ([9]; measured here: PEO4 Z-AUC): -0.718

CCCCCc1cc(O)c2c(c1)OC(C)(C)c1ccc(C)cc1-2
Potency [10]: inactive
Potency [11]: inactive
Potency [12]: inactive
Potency [13]: inactive
Potency [14]: inactive
Potency (astro): 22.4 µM (active)

COc1cc([C@@H]2c3cc4c(cc3C[C@H]3COC(=O)[C@@H]32)OCO4)cc(OC)c1O
Potency [11]: inactive

CC[C@@H](O)C(C[C@@H](C)N(C)C)(c1ccccc1)c1ccccc1
Potency [10]: inactive
max response [15]: 5.08% (inactive)
Potency (astro): inactive

O=C(NCCCNc1nc(Nc2ccc(N3CCOCC3)cc2)ncc1C1CC1)C1CCC1
Potency [5]: 10.3 µM (active)
Potency [6]: 11.6 µM (active)
Potency [3]: 22.4 µM (active)
Potency [16]: 5.25 µM (active)
Potency [17]: 7.42 µM (active)
Potency [7]: inactive
Potency [8]: inactive
Z-AUC [9]: 0.0288 (inactive)
Z-AUC [9, 18]: -0.267
Z-AUC ([9]; measured here: PEO4 Z-AUC): -0.524

Source: PubChem BioAssay (NCATS)
